C2C12 statin: suppressors of statin myotoxicity in C2C12 myotubes, primary screen, cell-based, single point, plate reader; C2C12 myotubes + simvastatin, ATP luminescence, 48 h; scaled: DMSO 0, geranylgeraniol control 100; 330,000 tested, 0.78% active; rescue of ATP level, % at 7.49 µM;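 active = mean ATP rescue above about 67%, or every replicate alone reaching that limit, limit read from the data, passing the limit was not always enough; inconclusive = no clear call, values can overlap the other calls; inactive = mean under the limit and some replicate under it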;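 also: myotubes were challenged with 10 µM simvastatin during compound exposure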
PGC1a acetyl inh: inhibitors of PGC1a acetylation signal, primary screen, cell-based, U2OS, AlphaScreen, inhibitor mode; AlphaScreen anti-acetyl-lysine; with virally co-expressed GCN5 acetyltransferase; inhibition, % at 15.6 µM; 350,000 tested, 0.17% active;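 active = every replicate shows inhibition of at least 40%; inconclusive = mean inhibition at least 40% but some replicate below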;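 also: 0% = neutral control wells and 100% = positive control wells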
AI-2 QS mod: Vibrio harveyi AI-2 quorum sensing modulators, primary screen, JMH597 strain, luminescence/OD600 ratio | Vibrio harveyi JMH597 AI-2 luminescence/OD600 ratio, 9 h; active compounds read low; strain lacks LuxN and CqsS sensors; 0 = neutral-control median | activity change, % at 7.5 µM | 300,000 tested, 0.4% active | AID 2094, 2009; in the data active = activity change below about -75%, passing the limit was not always enough; inconclusive = no clear call, values can overlap the other calls;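 also: luminescence divided by OD600 gain over 9 h not by final OD600 alone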
Rce1 inhib: yeast Rce1p protease inhibitors, primary screen, biochemical, fluorescence, cell-free homogeneous; AID 2563, 2010; 290,000 tested, 0.27% active; calls only; yeast membranes, quenched prenylated peptide cleavage fluorescence;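 active = fall in fluorescence gain of 50% or more versus controls, with final raw signal at or below 3038400; inconclusive = same 50% fall but final raw signal above 3038400; inactive = fall in fluorescence gain under 50%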;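 also: plate controls were neutral control wells for no effect and wells lacking membranes for full effect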
Target sequence (Q03530 whole entry, looked up): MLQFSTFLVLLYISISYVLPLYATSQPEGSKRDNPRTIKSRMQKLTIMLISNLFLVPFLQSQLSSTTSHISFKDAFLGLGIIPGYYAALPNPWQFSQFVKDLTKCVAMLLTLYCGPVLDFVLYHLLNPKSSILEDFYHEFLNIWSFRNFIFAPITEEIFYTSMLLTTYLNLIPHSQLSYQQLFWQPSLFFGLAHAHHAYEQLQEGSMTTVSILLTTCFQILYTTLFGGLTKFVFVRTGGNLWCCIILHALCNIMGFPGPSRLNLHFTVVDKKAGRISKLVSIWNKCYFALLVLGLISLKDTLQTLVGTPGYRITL
HIF activator: HIF pathway transcriptional activators, primary screen, cell-based, U2OS HRE-luciferase, luminescence. U2OS HRE-luciferase reporter; normalized: DMSO 0%, desferrioxamine 100%. activation, % at 7.5 µM (by protocol). 300,000 tested, 0.32% active;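 active = mean activation of at least 10% of the iron chelator positive control signal, with at least half of replicates also reaching 10%; inconclusive = mean and replicate majority disagree about reaching 10%; inactive = mean and most replicates under 10%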
JMH597 growth rt: Vibrio harveyi growth inhibition, confirmation, counter-screen for AI-2 quorum sensing project, JMH597 strain, OD600 absorbance; shares compounds with AI-2 QS mod; 9 h; lacks LuxN and CqsS sensors; growth inhibition, % at 7.5 µM; 750 tested, 1% active; AID 2726, 2010;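 active = every replicate shows growth inhibition above 50%; inconclusive = at least half, but not all, replicates pass that cutoff; inactive = fewer than half of replicates pass it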
BB721 lum counter: luminescence inhibition in constitutive-on V. harveyi, confirmation, counter-screen for LuxS inhibitor project, strain BB721, luminescence readout; AID 2727, 2010; inhibition, % at 7.5 µM; Vibrio harveyi BB721 luminescence, 9 h; shares compounds with AI-2 QS mod; 750 tested, 95% active;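 active = inhibition above about 80% in every replicate, not just on average, limit read from the data; inconclusive = at least half of replicates past the limit, but not all; inactive = fewer than half of replicates past the limit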
BB721 growth rt: growth inhibition of V. harveyi BB721, confirmation, cytotoxicity control for AI-2 quorum sensing inhibitors, strain BB721, absorbance OD600 | shares compounds with AI-2 QS mod | Vibrio harveyi BB721 growth, 9 h | growth inhibition, % at 7.5 µM | 750 tested, 3% active;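 active = every replicate shows growth inhibition above 50%; inconclusive = at least half but not all replicates above 50% inhibition; inactive = under half of replicates above 50% inhibition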
AI-2 QS JMH597: Vibrio harveyi AI-2 signaling luminescence modulation – JMH597 strain, confirmation; inhibition, % at 7.5 µM; shares compounds with AI-2 QS mod; 750 tested, 97% active; Vibrio harveyi JMH597 AI-2 quorum sensing luminescence, 9 h; luxN and CqsS knockout, AI-2 only;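 active = every replicate shows more than 75% inhibition of signal versus neutral control wells; inconclusive = half to three quarters of replicates exceed 75% inhibition; inactive = fewer than half of replicates exceed 75% inhibition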
COX5a expr inh: inhibitors of PGC-1a-driven COX5a expression, dose response, cell-based, C2C12 myotubes, RT-qPCR, cherry-picked samples | shares compounds with PGC1a acetyl inh | C2C12 myotubes PGC-1a adenovirus | maximal activity, % | 45 tested, under 10 active;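 active = fitted dose curve reaching 40% activity at or below the highest valid dose tested; inconclusive = flat fit between 30% and 70%, or an unusable fit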
AID743468: change in PGC-1a target gene PDK4 expression, dose response, C2C12 myotubes, RT-qPCR, cherry-pick; shares compounds with PGC1a acetyl inh; PGC-1a adenovirus, PDK4 mRNA qPCR; PDK4 expression increase, % at 19.5 µM; 45 tested, under 10 active;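 active = fitted curve reaching a 40% PDK4 expression rise at or below the top valid tested dose; inconclusive = no clear call, values can overlap the other calls; inactive = the rest, including shifts the wrong way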
* = called active by the depositor; i = inactive; ? = inconclusive; . = no result shown; + = active, no number. Only some compounds are listed: those with a hit (about 1.3% of all), similar ones and a draw of the others.

SMILES | C2C12 statin | PGC1a acetyl inh | AI-2 QS mod | Rce1 inhib | HIF activator | others
CCOC(=O)[C@@H]1[C@H]2COc3ccc(Br)cc3[C@@H]2N2C(=O)N(c3cccc(C)c3)C(=O)[C@]12C | 6.3 | . | 37.5 | + | 0.7
CCc1ccc(NC(=O)CN2CC(c3ccccc3)CC2=O)cc1 (stereo not given) | -8.7 | -9.6 | -81.5* | i | -0.9 | JMH597 growth rt=20.8;BB721 lum counter=87.8*;BB721 growth rt=9.8;AI-2 QS JMH597=92.3*
CCC1(Oc2ccccc2)C(=O)NC(=O)NC1=O | 107.9* | 7.4 | . | . | .
COC(=O)[C@H]1[C@H](CO)[C@H]2Cn3c(ccc(/C=C/c4ccccc4)c3=O)[C@@H]1N2Cc1ccccc1F | 4.9 | . | . | . | .
O=C1CNC[C@@H]2[C@@H](c3ccc(Br)cc3)[C@H](CO)N12 | . | -1.6 | . | . | .
O=C(NC[C@H]1CC[C@H]2[C@H](CN2Cc2cccnc2)O1)C1CC1 | . | 2.0 | . | . | .
O=C(Cc1ccccc1)OCC(=O)c1ccccc1 | 0.7 | 4.3 | -80.1* | i | 0.3 | JMH597 growth rt=18.6;BB721 lum counter=96.0*;BB721 growth rt=3.3;AI-2 QS JMH597=97.5*
O=c1c2ccccc2nc(-c2ccco2)n1-c1ccccn1 | 120.1* | 8.9 | 2.2 | i | 0.0
COC(=O)[C@H]1[C@H](CO)[C@H]2Cn3c(ccc(-c4ccccc4F)c3=O)[C@@H]1N2CC1CCCC1 | 7.7 | . | . | . | .
CC(=O)c1c(C)n(C2CCCCC2)c2ccc(O)cc12 | . | 55.3* | 13.4 | i | 2.2
N#Cc1cccc(-c2ccc([C@H]3[C@H](CO)N4CCCCN(C(=O)Cc5ccccc5)C[C@@H]34)cc2)c1 | . | -4.4 | . | . | .
O=C1COc2ccc(C(=O)COC(=O)Cc3ccccc3)cc2N1 | 25.3 | 2.0 | -90.0* | i | 0.4 | JMH597 growth rt=-6.2;BB721 lum counter=96.4*;BB721 growth rt=-37.4;AI-2 QS JMH597=97.5*
COc1ccc(C#Cc2ccc([C@@H]3[C@H]4CN(C(=O)Cc5cccnc5)CCCCN4[C@H]3CO)cc2)cc1 | . | -5.3 | . | . | .
O=C(Cc1ccccc1)OCC(=O)c1ccc(F)cc1 | -2.4 | -2.6 | . | . | .
CCOC(=O)C1C2c3ccccc3O[C@@]1(C)N=C1SCC(=O)N12 (stereo not given in full) | . | . | 27.6 | i | 0.9
CC(=O)OC[C@]12CCC(C)=C[C@H]1O[C@@H]1[C@H](O)[C@@H](OC(C)=O)[C@@]2(C)[C@]12CO2 | 27.5 | 85.5* | . | . | .
O=[N+]([O-])c1cc(S(=O)(=O)c2ccc(O)c([N+](=O)[O-])c2)ccc1O | . | . | 0.5 | i | 35.7*
COc1ccc(C(O)(c2cncnc2)C2CC2)cc1 (stereo not given) | . | 10.1 | . | . | .
CCn1nc(/C=C/c2ccccc2)nc2c(=O)n(C)c(=O)nc1-2 | . | 69.2* | ? | i | -2.8 | COX5a expr inh=-55.8;AID743468=-55.3
CCC(=O)N1[C@@H]2c3ccc(-c4cccc(F)c4)c(=O)n3C[C@H]1[C@H](CO)[C@H]2C(=O)OC | -10.6 | . | . | . | .

Compound activity from PubChem.
